# From PubChem BioAssay AID2685 (National Center for Advancing Translational Sciences (NCATS), 2010)
# The whole screen tested about 320,000 compounds, of which about 2,100 (0.66%) were called active. Another 53% or so got no clear call; they are omitted. Calls come from the whole dose curve; as a rule, active = well fitted inhibition curve with a large enough effect in the signal ratio, with a control signal flat (not every such curve was filed as active); inconclusive = small, poorly fitted or top-dose-only effect, or effect the other way, or a change in a side signal; inactive = flat fitted curve, though single readings scatter; the % refers to the signal ratio. The sample as a whole holds a higher share of actives than the screen did.
# Test: qHTS Assay for Lipid Storage Modulators in Drosophila S3 Cells;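 for cell number change: cells counted by Cell Tracker Red CMTPX staining in the red channel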; for lipid storage change, negative = inhibition: % is set by controls: 0 for no effect and ±100 for the full control effect
# Conditions: BODIPY lipid droplet fluorescence, 18-24 h, cells fed with added oleic acid; cell number change: measured here: cell count max response; series mostly up to 46.1 µM
# How it was run: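 Drosophila S3 cells got compounds at several concentrations plus oleic acid (400 uM solution). Laser-scanning cytometry with 488 nm excitation read lipid droplets at 500-530 nm and cells at 575-640 nm. Percent activity was relative to 20 uM Triacsin C.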
# Potency is the fitted concentration of half-maximal effect.
Compound,Potency,cell number change [%],"lipid storage change, negative = inhibition"
CC(=O)Nc1ccc(S(=O)(=O)Nc2cccc(-c3ccc4nncn4n3)c2)cc1,0.731 µM (active),-19.1,
CCOC(=O)c1sc(N(Cc2ccccc2)C(=O)COC(=O)c2cnccn2)nc1C,inactive,,
C=CCn1c(C)c(C(C)=O)c(N2CCOCC2)nc1=S,23.1 µM (active),-4.96,
COCc1cc(C)nc(SCC(=O)Nc2ccc(N3CCOCC3)cc2)c1C#N,inactive,5.82,
CCN(c1ccccc1)S(=O)(=O)c1cc([N+](=O)[O-])ccc1N,inactive,7.82,
C#CCOc1ccc(C2C3=C(CC(C)(C)CC3=O)N(CC(=O)O)C3=C2C(=O)CC(C)(C)C3)cc1OC,10.3 µM (active),-7.42,
O=[N+]([O-])c1cccc2c(S(=O)(=O)N3CCCCC3)cccc12,inactive,-7.14,
CCn1cnc2c(Nc3cc(F)cc(F)c3)nc(C#N)nc21,0.651 µM (active),-24.3,
COc1ccc(Cl)cc1NS(=O)(=O)c1cccc(C(=O)NCC2(N(C)C)CCCCC2)c1,32.6 µM (active),-25.5,
COc1cc(=O)[nH]c(SC(C)C(=O)Nc2nc3c(s2)CCCC3)n1 (configuration not stated),inactive,7.98,
O=C(CN1CC(=O)Nc2ccccc21)NCCc1ccc(Cl)cc1Cl,inactive,-5.87,
O=C(CSC1=NCCS1)N1CCCCCC1,4.61 µM (active),0.498,
COC(=O)c1ccc(OC(=O)CCN2C(=O)C3C4c5ccccc5C(c5ccccc54)C3C2=O)cc1 (configuration not stated),inactive,-1.2,
COc1ccccc1CCC(=O)N1CCC(n2nccc2NC(=O)CC(C)C)CC1,inactive,-2.79,
O=C(NCC(=O)N(CCN1CCOCC1)C(C(=O)NC1CCCC1)c1ccccc1)c1cccs1 (configuration not stated),inactive,-0.374,
O=Cc1c(N2CCN(c3ccccc3)CC2)nc2ccccn2c1=O,inactive,2.17,
Cc1onc(-c2ccccc2)c1C(=O)Nc1ccncc1,inactive,12.5,
COCCCN1C(=O)C(O)=C(C(=O)c2ccco2)C1c1ccccc1 (configuration not stated),3.66 µM (active),-2.26,
Cc1noc(C)c1C(=O)Nc1nnc(CC(C)C)s1,inactive,23.9,
O=C(Nc1ccc(-n2cc(Cl)cn2)cc1)c1ccncc1,inactive,13,
COc1ccc(-n2c(O)c(/C=N/NS(=O)(=O)c3ccc(C)cc3)c3ccccc3c2=O)cc1OC,8.2 µM (active),-21,
CC(C)(C)c1cc(CN2CCC(O)CC2)cc(C(C)(C)C)c1O,inactive,12.8,
CN(c1ccccc1)S(=O)(=O)c1ccc(C(=O)NCc2ccccc2F)cc1,13 µM (active),-21.4,
COc1nc2ccccc2nc1CCC(=O)O,inactive,-4.36,

Compound,Potency,cell number change [%],"lipid storage change, negative = inhibition"
CCc1cc[n+](C2=C([O-])c3ccccc3C(=O)/C2=N\S(=O)(=O)c2cccs2)cc1,1.84 µM (active),2.59,
COc1ccc(N2C(=O)CC(NC3CCCCNC3=O)C2=O)cc1 (configuration not stated),inactive,5.19,
COc1cc2c(cc1OC)C(c1ccc(O)cc1)NCC2 (configuration not stated),inactive,-6.35,
O=C(O)C1CCCN(S(=O)(=O)c2ccc(-c3ccc(=O)[nH]n3)s2)C1 (configuration not stated),inactive,-7.22,
Cc1c(OCC(=O)NCC(O)c2ccccc2)ccc2c3c(c(=O)oc12)CCCC3 (configuration not stated),inactive,-19.4,
CC(NS(=O)(=O)c1ccc(OCC(=O)NCc2ccncc2)cc1)c1ccccc1 (configuration not stated),inactive,0.901,
Cc1ccc(S(=O)(=O)N2CCC(C(=O)NNS(=O)(=O)c3ccc(Cl)cc3)CC2)cc1,inactive,4.8,
O=C(CSc1nnnn1-c1ccc2c(c1)OCCO2)N1CCN(C(=O)c2ccco2)CC1,inactive,-0.608,
COc1cccc(NC(=O)C(=O)NCCC2CCCCN2S(=O)(=O)c2cccs2)c1 (configuration not stated),,,-10.7% [at 0.0737 µM] (inactive)
CCOC(=O)N1CCN(CC(O)c2c[nH]c3ccccc23)CC1 (configuration not stated),inactive,14.4,
COc1ccc(-n2c(/C=C(\C)O)nc(=O)c3c(C)cc(C)nc32)cc1,inactive,,
CCOC(=O)c1cnc2c(OC)cccc2c1Oc1ccccc1,inactive,0.518,
Cc1ccc(C(=O)NNC(=O)c2ccncc2)cc1C,inactive,12.2,
CC(C)C[C@H](NC(=O)NCc1ccc(Cl)cc1)C(=O)O,6.51 µM (active),-1.47,
O=C(Nc1ccc(NC(=O)c2ccc(Cl)cc2Cl)cc1)c1ccc2c(c1)OCO2,16.4 µM (active),-0.901,
Cc1cc(C)cc(-n2c(N)c(C(=O)Nc3c(C)n(C)n(-c4ccccc4)c3=O)c3nc4ccccc4nc32)c1,inactive,0.326,
CCOc1ccc(N2C(=O)Cc3ccccc3C2=O)cc1,29.1 µM (active),0.833,
COCCCn1c(C(=O)NC2CCCCC2C)cc2c(=O)n3cccc(C)c3nc21 (configuration not stated),20.6 µM (active),8.96,
S=C(NCc1cccc(Cl)c1)NCc1ccco1,inactive,29.3,
Cc1c(C)c2ccc(OC(C)C(=O)N3CC[C@@]4(O)CCCC[C@H]4C3)c(C)c2oc1=O (some centres not stated),5.8 µM (active),-28.5,
CN(C)S(=O)(=O)c1ccc(C(=O)NCCOc2ccccc2)cc1,inactive,-3.57,
O=[N+]([O-])c1ccc(Cl)c(/C=N/N2CCN(Cc3ccccc3)CC2)c1,inactive,-3.29,
Cc1nnc2c(NCCc3ccccc3)nc3ccccc3n12,inactive,6.11,
COc1ccc(-c2nnn(CC(=O)N3CCN(c4ccc(F)cc4)CC3)n2)cc1,inactive,0.734,

Compound,Potency,cell number change [%],"lipid storage change, negative = inhibition"
O=[N+]([O-])c1ccc(Oc2ccc(OCc3ccccc3)cc2)nc1,inactive,-9.11,
COC(=O)c1sccc1NS(=O)(=O)c1ccccc1[N+](=O)[O-],inactive,-10.5,
CCSCCc1nnc(NC(=O)Nc2cccc(C(F)(F)F)c2)s1,20.6 µM (active),-21.6,
Cc1ccccc1OCCNc1ccc(C(F)(F)F)cc1[N+](=O)[O-],inactive,-21,
COc1ccc(C2CC(C(F)(F)F)n3nc(C(=O)O)cc3N2)cc1OC (configuration not stated),inactive,20.6,
Cc1cccc(N(C)S(=O)(=O)c2c[nH]c3ccc([N+](=O)[O-])cc23)c1,2.59 µM (active),-6.19,
CCOC(=O)C1(Cc2cccc(OC)c2)CCN(Cc2cc(OC)ccc2OC)CC1,inactive,-22.3,
O=C(COc1ccccc1)NCC1CCCO1 (configuration not stated),inactive,-0.966,
Cc1nc2scc(C)n2c(=O)c1S(=O)(=O)NCCc1ccc(Cl)cc1,inactive,-15.9,
O=C(C1=C(O)C(=O)N(c2ncccn2)C1c1cccc(Cl)c1)c1ccco1 (configuration not stated),6.51 µM (active),5.29,
COc1cc(C(=O)NC2CCCc3c2cnn3-c2ccccc2F)cc(OC)c1OC (configuration not stated),16.4 µM (active),22.4,
COc1ccccc1N1CCN(C(=O)C(=O)c2cn(CC(=O)N3CCCC3)c3ccccc23)CC1,inactive,-2.59,
Cc1ccc(-c2nnn(CC(=O)N3C(C)CCCC3C)n2)cc1 (configuration not stated),10.3 µM (active),-11,
N#C/C(=C\c1c[nH]c2ccccc12)c1nnc2n1CCCCC2,inactive,6.3,
CCC(=O)Nc1cccc(NC(=O)c2cccc([N+](=O)[O-])c2)c1,inactive,5.3,
O=C(O)CCCN=C1NC2(CCCC2)Cc2ccccc21,inactive,11.6,
C[n+]1ccccc1/C=C1\Sc2ccccc2N1CCO,inactive,-1.06,
Cn1c(CC(=O)Nc2cccc(Cl)c2Cl)nnc1SCC(=O)NC1=NCCS1,inactive,10.7,
O=C(CN1C(=O)NC2(CCCCC2)C1=O)Nc1cccc(S(=O)(=O)N2CCOCC2)c1,inactive,-0.223,
CCO[C@H]1OC(C(=O)N2CCN(C)CC2)=C[C@@H](c2ccc(Br)cc2)[C@@H]1CCCO,inactive,4.76,
CCOc1ccc(CCNC(=O)c2nnc(Cc3ccc(F)cc3)o2)cc1OCC,inactive,-1.72,
CC(=O)Nc1cccc(-c2nc3ccccc3o2)c1,inactive,,
O=C(Nc1ccc(NC(=O)c2cccc([N+](=O)[O-])c2)cc1)c1cccc([N+](=O)[O-])c1,inactive,-4.74,
O=C(Nc1ccc(Cl)c(S(=O)(=O)N2CCCCC2)c1)c1ccco1,0.291 µM (active),11.9,

Compound,Potency,cell number change [%],"lipid storage change, negative = inhibition"
CN(Cc1ccccc1)S(=O)(=O)c1cccs1,inactive,5.69,
COCCCn1c(SCC(=O)NC(C)C)nnc1-c1ccccc1,inactive,1.73,
Cc1ccccc1CNS(=O)(=O)c1c(C)[nH]c(C)c1C(=O)N1CCCCC1,inactive,-3.58,
CNS(=O)(=O)c1ccc(NC(=O)c2cncc(Br)c2)cc1,inactive,,
CCc1nc2ccccc2c(C(=O)OCC(=O)NCc2ccco2)c1C,inactive,16.5,
CCOc1ccc2ccccc2c1C(=O)Nc1cc(=O)n(C)c(=O)n1C,inactive,-14,
COc1ccc(S(=O)(=O)N2CCC(C(=O)NCC3CCCO3)CC2)cc1 (configuration not stated),inactive,,
O=C(OCc1cc(Cl)ccc1OC(F)F)c1cncc(Br)c1,inactive,,
Cc1ccc(S(=O)(=O)CC(=O)Nc2nc(C(C)(C)C)cs2)cc1,inactive,18.4,
O=C(NCCCN1CCOCC1)c1sc2cc(Cl)ccc2c1Cl,inactive,0.814,
CCCOC(=O)c1ccc(OCC(O)CN2CCN(C(=O)c3ccccc3)CC2)cc1 (configuration not stated),inactive,0.922,
COc1ccc(N2CCN(C(=O)NC34CC5CC(CC(C5)C3)C4)CC2)cc1,inactive,,
O=C(CC1Sc2ccccc2NC1=O)NCc1ccccc1 (configuration not stated),inactive,0.893,
CCCc1ccc2oc(C(=O)N3CCC(O)CC3)c(C)c2c1,inactive,4.78,
C=CCN(Cc1cn(C)nc1-c1cccc(Cl)c1)C1CCS(=O)(=O)C1 (configuration not stated),inactive,-4.76,
COc1ccc(CC(=O)Nc2nc(-c3ccc(F)c(F)c3)cs2)cc1,inactive,17.2,
O=C(/C=C/c1cccc([N+](=O)[O-])c1)c1ccc2c(c1)OCCO2,18.4 µM (active),-6.34,
Cc1ccccc1S(=O)(=O)Cc1ccc(C(=O)NC2CCCCC2C)o1 (configuration not stated),inactive,,
COC(=O)c1cc(OC)c(OC)c(OC)c1N,inactive,7.54,
COC(CNC(=O)c1ccc2nc(-c3ccccc3)c(-c3ccccc3)nc2c1)OC,inactive,-6.61,
Cc1nc2ccccn2c1C(=O)c1ccccc1,inactive,15.8,
